# Data from PubChem BioAssay AID1159580 (chemical genetic matrix, 2015).
# Where “and” joins values, the source holds several entries; their conditions need not be identical. Equal values may be shown once. Out of some 5,500 compounds screened, about 2,000 (36%) were called active. Inconclusive results (about 18%) are left out. The list shows a part of the results. Values without a mark were called inactive. No stated cut-off is given here; in the data, active means normalized growth mostly below about 0.91 (no sharp cut-off); inconclusive means no clear call, values can overlap the other calls; inactive means mostly above about 0.92.
# Experiment: chemical genetic growth profiling, strain panel (AID 1159580);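 further: tested at 20 µM; growth read once vehicle control cultures reached saturation at 30 °C; 1 = growth at the plate median or of vehicle wells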
# Conditions: S. cerevisiae deletion strains, growth OD
smiles,measurement,setting,value
CC(C)(O)CC[C@@H](O)[C@](C)(O)C1CC[C@@]2(O)C3=CC(=O)C4C[C@@H](O)[C@@H](O)C[C@]4(C)C3CC[C@]12C (stereo not given in full),normalized growth,"locus YAL013W, strain DEP1, stronger effect = lower value",1.04
same,normalized growth,"locus YAL021C, strain ccr4, stronger effect = lower value",0.991
same,normalized growth,"locus YAL026C, strain drs2, stronger effect = lower value",1
same,normalized growth,"locus YAL030W, strain snc1, stronger effect = lower value",0.999
same,normalized growth,"locus YBL061C, strain skt5, stronger effect = lower value",1
same,normalized growth,"locus YBR009C, strain hhf1, stronger effect = lower value",1.01
same,normalized growth,"locus YBR021W, strain FUR4, stronger effect = lower value",0.984
same,normalized growth,"locus YBR023C, strain chs3, stronger effect = lower value",0.996
same,normalized growth,"locus YBR171W, strain sec66, stronger effect = lower value",0.99
same,normalized growth,"locus YBR229C, strain ROT2, stronger effect = lower value",1
same,normalized growth,"locus YBR231C, strain swc5, stronger effect = lower value",0.993
same,normalized growth,"locus YBR279W, strain paf1, stronger effect = lower value",1.01
same,normalized growth,"locus YCL011C, strain gbp2, stronger effect = lower value",1.01
same,normalized growth,"locus YCL016C, strain dcc1, stronger effect = lower value",0.995
same,normalized growth,"locus YCL029C, strain bik1, stronger effect = lower value",1
same,normalized growth,"locus YCL061C, strain MRC1, stronger effect = lower value",1
same,normalized growth,"locus YCL069W, strain vba3, stronger effect = lower value",1.03
same,normalized growth,"locus YCR088W, strain abp1, stronger effect = lower value",0.999
same,normalized growth,"locus YDL005C, strain med2, stronger effect = lower value",0.994
same,normalized growth,"locus YDL035C, strain GPR1, stronger effect = lower value",1.03
same,normalized growth,"locus YDL040C, strain nat1, stronger effect = lower value",0.98
same,normalized growth,"locus YDL074C, strain BRE1, stronger effect = lower value",1.03
same,normalized growth,"locus YDL101C, strain DUN1, stronger effect = lower value",1.02
same,normalized growth,"locus YDL185W, strain tfp1, stronger effect = lower value",0.999
same,normalized growth,"locus YDL192W, strain arf1, stronger effect = lower value",1
same,normalized growth,"locus YDR001C, strain nth1, stronger effect = lower value",1
same,normalized growth,"locus YDR069C, strain doa4, stronger effect = lower value",1.01
same,normalized growth,"locus YDR101C, strain arx1, stronger effect = lower value",0.984
same,normalized growth,"locus YDR137W, strain rgp1, stronger effect = lower value",0.976
same,normalized growth,"locus YDR150W, strain NUM1, stronger effect = lower value",1.01
same,normalized growth,"locus YDR159W, strain sac3, stronger effect = lower value",0.99
same,normalized growth,"locus YDR162C, strain NBP2, stronger effect = lower value",1.03
same,normalized growth,"locus YDR195W, strain ref2",0.972
same,normalized growth,"locus YDR297W, strain sur2, stronger effect = lower value",1.01
same,normalized growth,"locus YDR318W, strain mcm21, stronger effect = lower value",1
same,normalized growth,"locus YDR334W, strain swr1, stronger effect = lower value",1
same,normalized growth,"locus YDR335W, strain msn5, stronger effect = lower value",1
same,normalized growth,"locus YDR388W, stronger effect = lower value",0.993
same,normalized growth,"locus YDR392W, strain spt3, stronger effect = lower value",0.976
same,normalized growth,"locus YDR502C, strain sam2, stronger effect = lower value",1
same,normalized growth,"locus YEL003W, strain gim4, stronger effect = lower value",1.01
same,normalized growth,"locus YEL037C, strain rad23, stronger effect = lower value",0.992
same,normalized growth,"locus YEL061C, strain CIN8 (second series), stronger effect = lower value",1
same,normalized growth,"locus YEL061C, strain CIN8, stronger effect = lower value",1
same,normalized growth,"locus YER015W, strain faa2, stronger effect = lower value",1
same,normalized growth,"locus YER016W, strain bim1, stronger effect = lower value",0.996
same,normalized growth,"locus YER110C, stronger effect = lower value",0.994
same,normalized growth,"locus YER111C, strain swi4, stronger effect = lower value",1.01
same,normalized growth,"locus YER155C, strain BEM2 (second series), stronger effect = lower value",0.996
same,normalized growth,"locus YER155C, strain BEM2, stronger effect = lower value",1
same,normalized growth,"locus YER167W, strain BCK2, stronger effect = lower value",1.02
same,normalized growth,"locus YFR010W, strain ubp6, stronger effect = lower value",1
same,normalized growth,"locus YGL078C, strain dbp3, stronger effect = lower value",1
same,normalized growth,"locus YGL086W, strain mad1, stronger effect = lower value",1
same,normalized growth,"locus YGL167C, strain pmr1, stronger effect = lower value",1
same,normalized growth,"locus YGL173C, strain kem1, stronger effect = lower value",1
same,normalized growth,"locus YGL227W, strain vid30, stronger effect = lower value",0.999
same,normalized growth,"locus YGL240W, strain doc1, stronger effect = lower value",0.98
same,normalized growth,"locus YGL248W, strain PDE1, stronger effect = lower value",1.01
same,normalized growth,"locus YGL253W, strain hxk2, stronger effect = lower value",1.01
same,normalized growth,"locus YGR078C, strain PAC10, stronger effect = lower value",1.03
same,normalized growth,"locus YGR135W, strain pre9, stronger effect = lower value",0.997
same,normalized growth,"locus YGR229C, strain SMI1, stronger effect = lower value",1.04
same,normalized growth,"locus YGR252W, strain gcn5, stronger effect = lower value",0.995
same,normalized growth,"locus YHR013C, strain ard1, stronger effect = lower value",0.995
same,normalized growth,"locus YHR027C, strain rpn1, stronger effect = lower value",0.997
same,normalized growth,"locus YHR030C, strain SLT2, stronger effect = lower value",1.01 and 1
same,normalized growth,"locus YHR079C, strain IRE1 (second series), stronger effect = lower value",1.02
same,normalized growth,"locus YHR079C, strain IRE1, stronger effect = lower value",0.988
same,normalized growth,"locus YHR094C, strain hxt1, stronger effect = lower value",0.995
same,normalized growth,"locus YHR129C, strain ARP1, stronger effect = lower value",1.01
same,normalized growth,"locus YHR142W, strain chs7, stronger effect = lower value",1.01
same,normalized growth,"locus YHR200W, strain rpn10, stronger effect = lower value",1.01
same,normalized growth,"locus YIL066C, strain RNR3, stronger effect = lower value",1.04
same,normalized growth,"locus YIL073C, strain SPO22, stronger effect = lower value",1.02
same,normalized growth,"locus YIL125W, strain kgd1, stronger effect = lower value",1
same,normalized growth,"locus YIR030C, strain dcg1, stronger effect = lower value",1
same,normalized growth,"locus YJL092W, strain hpr5, stronger effect = lower value",0.998
same,normalized growth,"locus YJL095W, strain BCK1 (second series), stronger effect = lower value",1
same,normalized growth,"locus YJL095W, strain BCK1, stronger effect = lower value",1.03 and 1.04
same,normalized growth,"locus YJL115W, strain asf1, stronger effect = lower value",1
same,normalized growth,"locus YJL129C, strain trk1, stronger effect = lower value",1.01
same,normalized growth,"locus YJL134W, strain LCB3, stronger effect = lower value",1.01
same,normalized growth,"locus YJL154C, strain vps35, stronger effect = lower value",0.994
same,normalized growth,"locus YJL164C, strain tpk1, stronger effect = lower value",1.01
same,normalized growth,"locus YJL166W, strain qcr8, stronger effect = lower value",1
same,normalized growth,"locus YJL168C, strain set2, stronger effect = lower value",1
same,normalized growth,"locus YJL187C, strain SWE1 (second series), stronger effect = lower value",1.02
same,normalized growth,"locus YJL187C, strain SWE1, stronger effect = lower value",1.02
same,normalized growth,"locus YJR043C, strain POL32, stronger effect = lower value",1.02
same,normalized growth,"locus YJR066W, strain TOR1, stronger effect = lower value",0.93
same,normalized growth,"locus YKL009W, strain mrt4, stronger effect = lower value",0.995
same,normalized growth,"locus YKL068W, stronger effect = lower value",0.993
same,normalized growth,"locus YKL085W, strain MDH1 (second series), stronger effect = lower value",1.01
same,normalized growth,"locus YKL085W, strain MDH1, stronger effect = lower value",1.01
same,normalized growth,"locus YKL160W, strain elf1, stronger effect = lower value",1
same,normalized growth,"locus YKR001C, strain vps1, stronger effect = lower value",0.985
same,normalized growth,"locus YKR026C, strain gcn3, stronger effect = lower value",0.989
same,normalized growth,"locus YKR091W, strain srl3, stronger effect = lower value",0.997
same,normalized growth,"locus YLL001W, strain dnm1, stronger effect = lower value",1
same,normalized growth,"locus YLL026W, stronger effect = lower value",0.994
same,normalized growth,"locus YLL041C, strain sdh2, stronger effect = lower value",0.994
same,normalized growth,"locus YLR027C, strain aat2, stronger effect = lower value",1.01
same,normalized growth,"locus YLR039C, strain RIC1, stronger effect = lower value",1.01
same,normalized growth,"locus YLR058C, strain SHM2, stronger effect = lower value",1.01
same,normalized growth,"locus YLR102C, strain apc9, stronger effect = lower value",0.992
same,normalized growth,"locus YLR113W, strain HOG1, stronger effect = lower value",1.02
same,normalized growth,"locus YLR221C, strain rsa3, stronger effect = lower value",0.996
same,normalized growth,"locus YLR258W, strain gsy2, stronger effect = lower value",0.998
same,normalized growth,"locus YLR262C, strain YPT6 (second series), stronger effect = lower value",1.16 [resistant] (active)
same,normalized growth,"locus YLR262C, strain YPT6, stronger effect = lower value",1.05
same,normalized growth,"locus YLR268W, strain sec22, stronger effect = lower value",1
same,normalized growth,"locus YLR320W, strain mms22, stronger effect = lower value",0.996
same,normalized growth,"locus YLR330W, strain CHS5, stronger effect = lower value",1.01
same,normalized growth,"locus YLR342W, strain FKS1 (second series), stronger effect = lower value",1.02
same,normalized growth,"locus YLR342W, strain FKS1, stronger effect = lower value",1.03
same,normalized growth,"locus YLR357W, strain rsc2, stronger effect = lower value",0.999
same,normalized growth,"locus YLR370C, strain arc18, stronger effect = lower value",0.991
same,normalized growth,"locus YLR371W, strain rom2, stronger effect = lower value",0.99
same,normalized growth,"locus YLR384C, strain iki3, stronger effect = lower value",0.985
same,normalized growth,"locus YLR418C, strain cdc73, stronger effect = lower value",0.99
same,normalized growth,"locus YML016C, strain PPZ1, stronger effect = lower value",1.01
same,normalized growth,"locus YML032C, strain rad52, stronger effect = lower value",0.998
same,normalized growth,"locus YML120C, strain ndi1, stronger effect = lower value",0.996
same,normalized growth,"locus YML124C, strain tub3, stronger effect = lower value",0.996
same,normalized growth,"locus YMR058W, strain fet3, stronger effect = lower value",1
same,normalized growth,"locus YMR078C, strain ctf18, stronger effect = lower value",1.01
same,normalized growth,"locus YMR125W, strain sto1, stronger effect = lower value",0.983
same,normalized growth,"locus YMR129W, stronger effect = lower value",0.998
same,normalized growth,"locus YMR205C, strain PFK2, stronger effect = lower value",1.04
same,normalized growth,"locus YMR223W, strain ubp8, stronger effect = lower value",0.998
same,normalized growth,"locus YMR231W, strain pep5, stronger effect = lower value",0.969
same,normalized growth,"locus YMR307W, strain GAS1, stronger effect = lower value",1.1
same,normalized growth,"locus YNL067W, strain RPL9B, stronger effect = lower value",1.02
same,normalized growth,"locus YNL071W, strain lat1, stronger effect = lower value",1
same,normalized growth,"locus YNL153C, strain GIM3, stronger effect = lower value",1.03
same,normalized growth,"locus YNL183C, strain NPR1, stronger effect = lower value",0.973
same,normalized growth,"locus YNL209W, strain ssb2, stronger effect = lower value",1.02
same,normalized growth,"locus YNL233W, strain BNI4, stronger effect = lower value",1.03
same,normalized growth,"locus YNL248C, strain rpa49, stronger effect = lower value",0.996
same,normalized growth,"locus YNL250W, strain rad50, stronger effect = lower value",1.01
same,normalized growth,"locus YNL271C, strain bni1, stronger effect = lower value",1
same,normalized growth,"locus YNL298W, strain CLA4, stronger effect = lower value",0.988
same,normalized growth,"locus YNL307C, strain MCK1, stronger effect = lower value",0.992
same,normalized growth,"locus YNL322C, strain KRE1 (second series), stronger effect = lower value",0.983
same,normalized growth,"locus YNR049C, strain mso1, stronger effect = lower value",0.991
same,normalized growth,"locus YNR052C, strain pop2, stronger effect = lower value",0.993
same,normalized growth,"locus YOL012C, strain htz1",0.787
same,normalized growth,"locus YOL147C, strain pex11, stronger effect = lower value",0.99
same,normalized growth,"locus YOR001W, strain rrp6, stronger effect = lower value",1.01
same,normalized growth,"locus YOR061W, strain CKA2, stronger effect = lower value",1.01
same,normalized growth,"locus YOR069W, strain VPS5, stronger effect = lower value",1
same,normalized growth,"locus YOR070C, strain gyp1, stronger effect = lower value",1
same,normalized growth,"locus YOR080W, strain dia2, stronger effect = lower value",0.996
same,normalized growth,"locus YOR083W, strain WHI5, stronger effect = lower value",1.01
same,normalized growth,"locus YOR106W, strain vam3, stronger effect = lower value",1.01
same,normalized growth,"locus YOR136W, strain idh2, stronger effect = lower value",1
same,normalized growth,"locus YOR144C, strain elg1, stronger effect = lower value",0.996
same,normalized growth,"locus YOR184W, strain ser1, stronger effect = lower value",1
same,normalized growth,"locus YOR231W, strain MKK1, stronger effect = lower value",0.978
same,normalized growth,"locus YOR265W, strain rbl2, stronger effect = lower value",1
same,normalized growth,"locus YOR270C, strain vph1, stronger effect = lower value",1.06
same,normalized growth,"locus YOR290C, strain snf2, stronger effect = lower value",0.995
same,normalized growth,"locus YOR316C, strain cot1, stronger effect = lower value",0.989
same,normalized growth,"locus YPL051W, strain arl3, stronger effect = lower value",1.01
same,normalized growth,"locus YPL055C, strain LGE1, stronger effect = lower value",1.04
same,normalized growth,"locus YPL078C, strain atp4, stronger effect = lower value",1.01
same,normalized growth,"locus YPL106C, strain sse1, stronger effect = lower value",1.01
same,normalized growth,"locus YPL240C, strain hsp82, stronger effect = lower value",0.995
same,normalized growth,"locus YPL256C, strain CLN2, stronger effect = lower value",0.996
same,normalized growth,"locus YPR119W, strain clb2, stronger effect = lower value",1
same,normalized growth,"locus YPR141C, strain kar3, stronger effect = lower value",0.998
same,normalized growth,"locus YPR163C, strain tif3, stronger effect = lower value",1
same,normalized growth,"locus YPR167C, strain met16, stronger effect = lower value",0.999
same,normalized growth,"strain wtn01, stronger effect = lower value",0.99
